Our source for the outcome and AC50 values is PubChem BioAssay (EPA / NIEHS).

The AC50 is the concentration giving half of the maximal activity seen.

The structures appear in SMILES notation. Where a structure was tested more than once in an assay, its records may differ in their call. Activity calls are given as the source filed them. Rule for the calls: active = hit-call score of the fitted dose curve at least 0.9, where 1 is the maximum; inactive = score below 0.9.

This assay can be described thus: ATG_FoxO_CIS: Attagene CIS-FACTORIAL HepG2 Assay for human Forkhead box O (FoxO) (AID 2282943). Particulars: HepG2 Attagene cis-reporter, FoxO element, mRNA; actives raise or lower the signal. On the procedure:
ATG_CIS is a cell-based, multiplexed-readout assay that uses HepG2, a human liver cell line, with measurements taken at 24 hours after chemical dosing in a 24-well plate.ATG_FoxO_CIS is one of 52 assay component(s) measured or calculated from the ATG_CIS assay. It is designed to make measurements of mRNA induction, a form of inducible reporter, as detected with fluorescence intensity signals by Reverse transcription polymerase chain reaction (RT-PCR) and Capillary electrophoresis technology.Data from the assay component ATG_FoxO_CIS was analyzed into 1 assay endpoint. This assay endpoint, ATG_FoxO_CIS, was analyzed with bidirectional fitting relative to DMSO as the negative control and baseline of activity. Using a type of inducible reporter, measures of mRNA for gain or loss-of-signal activity can be used to understand the reporter gene at the transcription factor-level as they relate to the gene FOXO1 and FOXO3. Furthermore, this assay endpoint can be referred to as a primary readout, because this assay has produced multiple assay endpoints where this one serves a reporter gene function. To generalize the intended target to other relatable targets, this assay endpoint is annotated to the dna binding intended target family, where the subfamily is forkhead box protein.
Human liver HepG2 cells are transiently transfected with multiple reporter transcription units (MRTUs) in 6-well plates using FuGene 6 reagent (Roche; 3 ml FuGene/1 mg DNA). The MRTU constructs are regulated by a cis-regulating element (promoter). […] A major difference between the CIS and TRANS system is that in CIS activities of endogenous TFs are measured, whereas the TRANS assay evaluates changes in activities of exogenous, chimeric NR-Gal4 proteins. […] At the end of 24 hour incubation, total RNA was isolated using TriZol reagent (Invitrogen). The isolated RNA is then reverse-transcribed using oligo(dT) primer and Mo-MLV reverse transcriptase (Invitrogen) with DNAse I (Ambion) treatment for 30 min. The one-tenth of the produced cDNA was amplified by PCR using Taq DNA polymerase (Invitrogen) and two reporter sequence-specific primers. The PCR products were fluorescently labeled by primer extension with 6-arboxyfluorescein (6-FAM) 5'-labeled reporter sequence-specific primer (2 min at 95 C, 20 s at 68 C and 10 min at 72 C) and these products were digested with 5U of HpaI (New England Biolabs) for 2h at 37 C. The fragments were purified using Qiaquick PCR columns (Qiagen), analyzed on an ABI 3130xL genetic analyzer (Applied Biosystems) with peak positions identified by using a set of X-rhodamine (ROX)-labeled MapMarker1000 molecular weight standards (BioVentures). The raw capillary electrophoresis data was processed using Attagraph software (Attagene).
`O=P(O)(O)OCCC(F)(F)C(F)(F)C(F)(F)C(F)(F)C(F)(F)C(F)(F)F`: the outcome was inactive.

On to `O=S(=O)(O)c1ccc2ccccc2c1`, for which the outcome was inactive.

Turning to `FC(F)(F)C(F)(F)C(F)(F)C(F)(F)C(F)(F)CCI`, the compound was classed as inactive.

`OC[C@@H](O)[C@@H](O)[C@H](O)[C@@H](O)CO`: the outcome was inactive. For `O=S(=O)(OCC(F)F)C(F)(F)F`, the call was inactive. On the same count and under the same terms, to `FC(F)(F)C(F)(F)C(F)(F)C(F)(F)C(F)(F)C(F)(F)C(F)(F)I` belongs “inactive”; to `O=C(Cl)C(F)(F)C(F)(F)C(F)(F)C(F)(F)C(F)(F)C(F)(F)C(F)(F)C(F)(F)F`, “inactive”; to `Cc1cc(C)cc(O)c1`, “inactive”.

For the compound `O=S(=O)(OCCOC(F)(F)F)C(F)(F)F`, the compound was classed as inactive. On to `CC/C=C\CCOC(C)=O`, for which the compound was called inactive.

For `O=C(O)C(F)(F)C(F)(F)C(F)F`, the call was inactive. As for `c1ccc(-c2ccccc2-c2ccccc2)cc1`, the outcome was inactive.

As for `CS(C)(=O)=O`, the call was inactive. On to `CCO[Si](CCC(F)(F)C(F)(F)C(F)(F)C(F)(F)C(F)(F)C(F)(F)F)(OCC)OCC`, for which the compound was classed as inactive.

In the case of `O=C(O)C(F)(F)C(F)(F)F`, the call was inactive. Turning to `OCCCC(F)(F)C(F)(F)C(F)(F)C(F)(F)C(F)(F)C(F)(F)C(F)(F)F`, the outcome was inactive and the concentration at half-maximal activity (AC50) is 65.3 µM (active). `O=C(O)C(F)(OC(F)(F)C(F)(OC(F)(F)C(F)(OC(F)(F)C(F)(F)C(F)(F)F)C(F)(F)F)C(F)(F)F)C(F)(F)F` (stereo not given): the compound was classed as inactive. Same read-out and setting: to `CNC(=S)NC` belongs “inactive”; to `O=C(OCCOCCOCCOC(=O)c1ccccc1)c1ccccc1`, “inactive”; to `FC(F)(F)C(F)(F)C(F)(F)C(F)(F)C(F)(F)C(F)(F)C(F)(F)C(F)(F)CCS`, “inactive”. In the case of `FC(F)(F)C(F)(F)C(F)(F)CI`, the compound was classed as inactive. Take `CCCCCCC(C)OC(=O)CCCCC(=O)OC(C)CCCCCC` (stereo not given): the compound was classed as inactive. In the case of `FC(F)(F)C(F)(F)C(F)(F)C(F)(F)C(F)(F)C(F)(F)C(F)(F)Br`, the call was inactive. `C1COCCN1`: the call was inactive. Turning to `CC(C)OC(=O)c1ccccc1C(=O)OC(C)C`, the compound was classed as inactive. As for `CC(CCl)OP(=O)(OC(C)CCl)OC(C)CCl` (stereo not given), the result was inactive.

As for `CCCCCCS`, the call was inactive. For `CC(C)c1ccccc1N`, the concentration at half-maximal activity (AC50) was 152 µM (active). On to `FC(F)(F)C(F)(F)C(F)(F)C(F)(F)C(F)(F)C(F)(F)CC1CO1` (stereo not given), for which the call was inactive.

As for `FC(F)(F)C(F)(F)C(F)(F)C(F)(F)C(F)(F)C(F)(F)C(F)(F)C(F)(F)F`, the compound was called inactive. For the compound `CC(C)(C)C(=O)CC(=O)C(F)(F)C(F)(F)C(F)(F)F`, the compound was classed as inactive. For `[Co]`, the result was inactive. Take `N=C(N)C(F)(F)C(F)(F)C(F)(F)C(F)(F)C(F)(F)C(F)(F)C(F)(F)F`: the result was inactive. Regarding `O=C(O)C(F)(F)C(F)(F)C(F)(F)C(F)(F)C(F)(F)C(F)(F)C(F)(F)C(F)(F)Cl`, the call was inactive. As for `O=C(O)C(F)(F)C(F)(F)C(F)(F)C(F)(F)C(F)(F)C(F)(F)C(F)(F)C(F)(F)C(F)(F)C(F)(F)C(F)(F)C(F)(F)C(F)(F)F`, the result was inactive. For `C=C(C)C(=O)OCC(F)(F)C(F)(F)C(F)(F)C(F)(F)C(F)(F)C(F)(F)C(F)(F)F`, the compound was classed as inactive.

On to `O[Si](c1ccccc1)(c1ccccc1)c1ccccc1`, for which the outcome was inactive. As for `CCN(CC)c1ccc2c(C)cc(=O)oc2c1`, the call was inactive.

Turning to `O=C(C=Cc1ccccc1)OCC=Cc1ccccc1`, the result was inactive.
